High-throughput results as filed in PubChem.
Sampled rows, rich in hits. Any-hit rate of the full collection: about 21%.
D3 ag: D3 dopamine receptor (human) agonism. max activation, %. D3R DiscoveRx beta-arrestin cells, luminescence, 90 min. actives 0.58% (n = 410,000). AID 652048. P35462; in the data active = max activation above about 30%
Target sequence (P35462 whole entry, looked up): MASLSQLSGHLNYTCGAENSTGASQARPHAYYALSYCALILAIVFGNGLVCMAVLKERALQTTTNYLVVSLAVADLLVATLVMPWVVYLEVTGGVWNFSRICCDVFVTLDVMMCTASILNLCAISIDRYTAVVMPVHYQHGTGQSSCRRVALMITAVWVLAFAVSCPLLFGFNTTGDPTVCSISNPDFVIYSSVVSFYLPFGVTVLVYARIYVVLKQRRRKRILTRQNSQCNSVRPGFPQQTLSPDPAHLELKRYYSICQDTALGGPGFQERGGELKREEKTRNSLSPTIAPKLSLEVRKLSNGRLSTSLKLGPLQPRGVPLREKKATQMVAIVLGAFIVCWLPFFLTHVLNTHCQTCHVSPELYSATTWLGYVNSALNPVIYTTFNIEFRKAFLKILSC
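Agonist-mode cell screen: cells plated at 1500/well and incubated overnight at 37 °C, then exposed to library compounds for 90 min at 37 °C. Detection reagent was added for 30–60 min at room temperature, and luminescence was read.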
D3 antag: blocks the human D3 dopamine receptor; P35462; AID 652054; actives 2.5% (n = 360,000); D3R cells, DiscoveRx beta-arrestin luminescence, antagonist mode; active compounds read low; max response, negative = inhibition, %; in the data active = max response below about -50%; inconclusive = no clear call, values can overlap the other calls
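Cells plated overnight at 1500 cells/well, then exposed to library compounds with dopamine controls for 90 minutes at 37 degrees C. DiscoveRx reagent added for 30–60 minutes at room temperature; luminescence read, quantitative HTS format.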
DT40 TDP1 CPT: growth inhibition of DT40 Tdp1-/-;hTDP1 cells with camptothecin (screen for TDP1 inhibitors); Potency, µM (top dose mostly 46.2 µM), usual class: inhibitors; chicken DT40 Tdp1-/-;hTDP1 cells + 20 nM CPT, ATP luminescence, 48 h; AID 686979; actives 12% (n = 420,000); also: nearly all actives have a fitted effect of over 55% in size
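Cell growth measured by CellTiter-Glo luminescence after a minimum 48 h, 37 C compound exposure with 20 nM CPT in Tdp1-knockout DT40 cells stably expressing hTDP1, seeded 400/well; qHTS titration format.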
ClpP mod: qHTS Assay for Activators of ClpP. ATP-dependent Clp protease proteolytic subunit (Bacillus subtilis (strain 168)), P80244. purified B. subtilis ClpP, FRET peptide cleavage, 20 min. Potency, µM (highest dose often 57.5 µM). actives 1.9% (n = 340,000). AID 651965, 2013; active = well fitted falling curve with a large enough effect; inconclusive = small, poorly fitted or top-dose-only effect; inactive = no such curve, though single readings can be large or run the other way; also: the source files actives as falling curves though it sought activators and does not explain the sign; nearly all actives have a fitted effect of over 65% in size
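Buffer: 100 mM Tris/HCl pH8, 100 mM KCl, 0.05% low protease BSA, 2.5% glycerol, 0.01% Tween-20. ClpP 10 microg/mL final; 20 min RT; delta FRET normalized to ADEP and DMSO controls.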
TDP1 cell noCPT: qHTS for Inhibitors of human tyrosyl-DNA phosphodiesterase 1 (TDP1): qHTS in cells in absence of CPT | DT40 Tdp1-/- hTDP1 cells, no CPT, ATP luminescence, 48 h | Potency, µM (highest dose often 46.2 µM), usual class: inhibitors | actives 15% (n = 420,000); also: nearly all actives have a fitted effect of over 55% in size
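DT40 Tdp1-/-;hTDP1 cells, no CPT (DMSO vehicle only), 400 cells/well; compounds pin-transferred; ≥48 hr, 37 °C; CellTiter-Glo 30 min RT dark, luminescence read.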
IL-1B inflam inh: inhibitors of inflammasome signaling (IL-1 beta secretion) | THP-1 LPS/ATP IL-1B secretion, AlphaLISA, 16 h; active compounds read low | activity change, % at 57.5 µM | actives 4.7% (n = 360,000); in the data active = activity change below about -50%; inconclusive = mostly about -30% to -49%
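Secreted IL-1B measured by AlphaLISA bead assay after 16 h compound exposure of THP-1 cells; compounds (final up to 57.5 uM) added 1 h before LPS (250 ng/mL) and ATP (1.25 mM) stimulation; lower signal means less secretion.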
A number is an active result; 0 = inactive; ? = inconclusive; - = no result given. Unless noted, calls follow the shape of the dose curve; as a rule, active = well fitted inhibition curve with a large enough effect; inconclusive = small, poorly fitted or top-dose-only effect; inactive = flat fitted curve, though single readings scatter.

SMILES	D3 ag	D3 antag	DT40 TDP1 CPT	ClpP mod	TDP1 cell noCPT	IL-1B inflam inh
Cc1ccc2oc(=O)c3cnn(CC(=O)N4CCN(c5ccccc5)CC4)c3c2c1	0	0	?	0	10µM	0
CCOC(=O)c1cnc2c(CC)cccc2c1NCCN1CCOCC1	0	0	?	0	23µM	?
Cc1cccc([C@@H]2[C@@H]3C(=O)N(Cc4ccccc4)C(=O)[C@@H]3[C@]3(Cc4ccccc4)C(=O)N(c4ccc(C(F)(F)F)cc4)C(=O)N23)c1	0	0	18µM	0	16µM	0
CCOC(=O)c1c(C)n(C)c2ccc(O)c(CN(C)C)c12	0	?	21µM	0	18µM	-53
CCN(C(=O)CN1CCN(c2cccc(C(F)(F)F)c2)CC1)c1c(N)n(Cc2ccccc2)c(=O)[nH]c1=O	0	0	0	-	0	0
COc1cccc(CNC2CCCCCCC2)c1OC	0	0	0	-	0	0
CCN(CC)C(=O)Cn1cc(C(=O)C(=O)N(CC)C2CCCCC2)c2ccccc21	0	0	?	0	?	0
Cc1cc(CNC(=O)[C@H](C)[C@@H]2C[C@@]2(C)[C@@H](NC(=O)OCc2ccccc2)c2ccccc2)nn1C	0	0	23µM	0	?	0
COc1cccc(-c2cc(CNC(=O)[C@H]3O[C@@H](n4ccc(N)nc4=O)[C@H](O)[C@@H]3O)no2)c1	0	0	0	0	0	0
CC(=O)Nc1ccc(S(=O)(=O)N2c3ccc(F)cc3CCC2C)cc1 (stereo not drawn)	0	0	7.3µM	0	5.8µM	0
COc1ccc(CCNC(=O)c2cnc3sc(N4CCC(C)CC4)nn3c2=O)cc1OC	0	-	2.6µM	0	3.7µM	-
CCOc1ccc(/C=N/NC(=O)c2nnn(-c3nonc3N)c2-c2cccs2)cc1	0	0	0	0	0	0
COc1ccc(CCNS(=O)(=O)c2ccc3c(c2)CC(C)N3C(=O)C2CC2)cc1OC (stereo not drawn)	0	0	?	0	?	?
Cc1ccccc1C(=O)N1CCC(C(=O)Nc2ccc(S(=O)(=O)N3CCOCC3)cc2)CC1	0	0	?	0	?	0
CCc1ccccc1NC(=O)c1cc2nc(-c3ccc(OC)c(OC)c3)cc(C(F)(F)F)n2n1	0	-	-	?	-	-
COc1ccc2nc(C)cc(Nc3ccc(Cl)c(Cl)c3)c2c1	0	-	2.1µM	0	1.8µM	-
Cn1ccsc1=NC(=O)c1ccccc1F	0	0	0	-	0	0
Cc1oc(-c2ccc(C(=O)NCCC(C)C)cc2)nc1CN1CCc2ccccc21	0	-	-	0	-	-
Cc1ccc(Cl)cc1N1CCN(C(=O)Cn2cnc3onc(-c4ccc(F)cc4)c3c2=O)CC1	0	-	18.4µM	0	18.4µM	-
CC(=O)c1ccc(N2CCN(CC(O)COC(c3ccccc3)c3ccccc3C)CC2)cc1 (stereo not drawn)	0	0	23µM	-	?	?
O=C(Nc1ccc(Oc2ccccc2)cc1)C1CCN(S(=O)(=O)c2ccccc2)CC1	0	-	?	0	9.2µM	-
COc1ccc(OC)c(-c2nnc(SCC(=O)N3CCCc4ccccc43)o2)c1	0	0	?	0	?	0
COc1ccc(-c2csc(NC3OC(=O)c4c3ccc(OC)c4OC)n2)cc1OC (stereo not drawn)	0	0	9.2µM	-	15µM	-
O=[N+]([O-])c1ccc2cc[nH]c2c1	0	0	0	18µM	0	0
Cn1c(=O)n(C)c2cc([N+](=O)[O-])c(N3CCN(S(=O)(=O)c4ccc(C(C)(C)C)cc4)CC3)cc21	0	0	21µM	0	?	0
CCN(C(=O)c1ccc(C(C)(C)C)cc1)c1nnc(Cn2nnc3ccccc32)s1	0	0	7.3µM	0	8.2µM	0
Cc1ccc(CN2CCC(=O)N(Cc3ccccn3)CC2)c(C)c1	-	-	0	-	0	-
